The nature of assay [1]: cAMP Responsive Elements (CRE) small molecule antagonists, cell-based qHTS assay: qHTS cell viability counter screen (AID 2060913). Note: nearly all actives have a fitted effect of over 40% in size. Put shortly: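 Cytotoxicity counter screen multiplexed with the CRE-bla antagonist read: HEK293T cells in DMEM with dialyzed FBS and 25 mM HEPES were treated 3 hrs under 0.25 uM final NKH477, then viability measured by CellTiter-Glo luminescence.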
A general note: qHTS replaces the single test concentration by a dilution series.

Assay [2] is described as follows: cAMP Responsive Elements (CRE) small molecule agonists, cell-based qHTS assay: qHTS cell viability counter screen (AID 2060914). Note: nearly all actives have a fitted effect of over 50% in size. In outline:
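Luminescence read-out (CellTiter-Glo, 30 min RT) of ATP-based viability in CRE-bla HEK 293T cells, run in the same wells as the β-lactamase reporter assay after 3 h compound treatment at 37 °C.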

Inconclusive results are not listed. Unmarked numbers belong to inactive results. Activity calls are given as the source filed them. Calls come from the whole dose curve; as a rule, active = well fitted cell-killing curve with a large enough effect in the repeat runs; inconclusive = weak or mixed curves, or effect the other way; inactive = flat fitted curve, though single readings scatter.
% is set by controls: 0 for no effect and ±100 for the full control effect; potency is the fitted concentration of half-maximal effect.

`CC1CC(=O)CC(C)(C)C1` (stereo unspecified): the Potency result in assay [1] and in assay [2] was “inactive” in each case.

Regarding `CC(=O)C(C)C`, the Potency result in assay [1] and in assay [2] was “inactive” in each case.

For the compound `O=C(O)c1ccc([N+](=O)[O-])cc1`, the Potency entry in assay [1] and in assay [2] was “inactive” in each case.

As to `CC[C@H](C)[C@H](N)C(=O)O`, the Potency result in assay [1] and in assay [2] was “inactive” throughout.

Turning to `CN1C[C@H](C(=O)N[C@]2(C)O[C@@]3(O)[C@@H]4CCCN4C(=O)[C@H](Cc4ccccc4)N3C2=O)C[C@@H]2c3cccc4[nH]cc(c34)C[C@H]21`, the Potency entry in assay [1] and in assay [2] was “inactive” throughout.

Take `CCCC/C=C/CCCCO`: the Potency entry in assay [1] and in assay [2] was “inactive” each time.

`CCN=C1C=CC(=C(c2ccc(N(CC)CC)cc2)c2ccc(N(CC)CC)cc2)c2ccccc21`: the figures for the Potency in assay [1] and in assay [2] were 48.3 µM (active) and 30.5 µM (active), respectively.

Take `CN(C)C(=N)N=C(N)N`: the Potency entry in assay [1] and in assay [2] was “inactive” each time.

`COc1nc(C)nc(NC(=O)NS(=O)(=O)c2ccccc2OCCCl)n1`: the Potency result in assay [1] and in assay [2] was “inactive” throughout.

As for `COc1ccc(COC(C)=O)cc1`, the Potency entry in assay [1] and in assay [2] was “inactive” each time.

On to `CCCCCCOc1ccccc1C(N)=O`, for which the Potency result in assay [1] and in assay [2] was “inactive” each time.

Take `CC(C)Cc1ccc(C(C)C(=O)O)cc1` (stereo unspecified): the Potency entry in assay [1] and in assay [2] was “inactive” throughout.

As for `COc1ccccc1OCC(O)CO` (stereo unspecified), the Potency entry in assay [1] and in assay [2] was “inactive” in each case.

Turning to `CCCCCC(N)=O`, the Potency result in assay [1] and in assay [2] was “inactive” in each case.

Turning to `OCCCCCCO`, the Potency result in assay [1] and in assay [2] was “inactive” in each case.

With `N#CCCN(CCO)CCO`, the Potency entry in assay [1] and in assay [2] was “inactive” each time.

For the compound `CC(=O)NCCCCCC(=O)O`, the Potency entry in assay [1] and in assay [2] was “inactive” each time.

`Cc1cccc(C)c1[N+](=O)[O-]`: the Potency entry in assay [1] and in assay [2] was “inactive” throughout.

For the compound `Nc1ccc(N=Nc2ccc(N)cc2)cc1`, the Potency result in assay [1] and in assay [2] was “inactive” each time.

For `CC(C)(C)N`, the Potency entry in assay [1] and in assay [2] was “inactive” each time.

For `CO[Si](CCCn1c(=O)n(CCC[Si](OC)(OC)OC)c(=O)n(CCC[Si](OC)(OC)OC)c1=O)(OC)OC`, the Potency entry in assay [1] and in assay [2] was “inactive” throughout.

In the case of `O=C(O)Cc1ccccc1Oc1ccc(Cl)cc1Cl`, the Potency result in assay [1] and in assay [2] was “inactive” each time.

Regarding `CC(=O)S[C@@H]1CC2=CC(=O)CC[C@]2(C)[C@H]2CC[C@@]3(C)[C@@H](CC[C@@]34CCC(=O)O4)[C@H]12`, the Potency result in assay [1] and in assay [2] was “inactive” in each case.

For the compound `Nc1ccc(N)c(Cl)c1`, the Potency entry in assay [1] and in assay [2] was “inactive” throughout.

Consider `CCCOCC(C)O` (stereo unspecified), for which the Potency entry in assay [1] and in assay [2] was “inactive” each time.

In the case of `O=C(O)CCC(=O)C(=O)O`, the Potency entry in assay [1] and in assay [2] was “inactive” each time.

Turning to `N[C@@H](CCC(=O)O)C(=O)O`, the Potency result in assay [1] and in assay [2] was “inactive” each time.

With `O=C(O)C(S)C(S)C(=O)O` (stereo unspecified), the Potency result in assay [1] and in assay [2] was “inactive” each time.

`CCCCCCOCCO`: the Potency entry in assay [1] and in assay [2] was “inactive” each time.

With `CC(C)c1ccc(C(=O)N=C(N)N)cc1S(C)(=O)=O`, the Potency entry in assay [1] and in assay [2] was “inactive” throughout.

Take `CCCCCCC/C=C/C=O`: the Potency entry in assay [1] and in assay [2] was “inactive” in each case.

Take `CC(=O)[C@@]1(O)CC[C@H]2[C@@H]3CCC4=CC(=O)CC[C@]4(C)[C@H]3CC[C@@]21C`: the Potency entry in assay [1] and in assay [2] was “inactive” each time.

Turning to `CC(=O)c1ccc2c(c1)[C@H](NC(=O)c1ccc(F)cc1)[C@@H](O)C(C)(C)O2`, the Potency result in assay [1] and in assay [2] was “inactive” each time.

With `CC(=O)c1ccccn1`, the Potency result in assay [1] and in assay [2] was “inactive” throughout.

`N#CCC(=O)O`: the Potency result in assay [1] and in assay [2] was “inactive” throughout.

For the compound `CC(C)=CCCC(C)C=O` (stereo unspecified), the Potency entry in assay [1] and in assay [2] was “inactive” throughout.

Consider `O=NN(CCCl)C(=O)NC1CCCCC1`, for which the Potency result in assay [1] and in assay [2] was “inactive” in each case.

Consider `CC(C)(C)NCC(O)COc1cccc2c1CCC(=O)N2` (stereo unspecified), for which the Potency entry in assay [1] and in assay [2] was “inactive” throughout.

Consider `COS(C)(=O)=O`, for which the Potency result in assay [1] and in assay [2] was “inactive” in each case.

Regarding `OC[C@H]1O[C@@H]2O[C@H]3[C@H](O)[C@@H](O)[C@@H](O[C@H]4[C@H](O)[C@@H](O)[C@@H](O[C@H]5[C@H](O)[C@@H](O)[C@@H](O[C@H]6[C@H](O)[C@@H](O)[C@@H](O[C@H]7[C@H](O)[C@@H](O)[C@@H](O[C@H]8[C@H](O)[C@@H](O)[C@@H](O[C@H]1[C@H](O)[C@H]2O)O[C@@H]8CO)O[C@@H]7CO)O[C@@H]6CO)O[C@@H]5CO)O[C@@H]4CO)O[C@@H]3CO`, the Potency entry in assay [1] and in assay [2] was “inactive” throughout.

Consider `Cc1ncc([C@@H](CCCCCCc2ccc3c(n2)NCCC3)CC(=O)O)cn1`, for which the Potency entry in assay [1] and in assay [2] was “inactive” each time.

As to `O=C(/N=N/C(=O)OCc1ccccc1)OCc1ccccc1`, the Potency result in assay [1] and in assay [2] was “inactive” in each case.

In the case of `CC(=O)Nc1ccccc1O`, the Potency result in assay [1] and in assay [2] was “inactive” each time.

Turning to `NC(CO)C(=O)NNCc1ccc(O)c(O)c1O` (stereo unspecified), the Potency result in assay [1] and in assay [2] was “inactive” throughout.

For `CC(C(O)c1ccc(O)cc1)N1CCC(Cc2ccccc2)CC1` (stereo unspecified), the Potency entry in assay [1] and in assay [2] was “inactive” in each case.

As for `CCC(Cl)CCC(Cl)C(Cl)CC(Cl)C(Cl)C(Cl)CCl` (stereo unspecified), the Potency result in assay [1] and in assay [2] was “inactive” in each case.

On to `CC(C)COC(=O)C(C)C`, for which the Potency entry in assay [1] and in assay [2] was “inactive” throughout.

For the compound `CC1=NC(C)OC1C` (stereo unspecified), the Potency result in assay [1] and in assay [2] was “inactive” throughout.

Regarding `C[Si](C)=O`, the viability change, negative = cytotoxic in assay [1] is 7.47% [at 8.39 µM]. The activity change, negative = cytotoxicity in assay [2] is -0.0708% [at 8.39 µM].

On to `O=C1OCCN1/N=C/c1ccc([N+](=O)[O-])o1`, for which the Potency result in assay [1] and in assay [2] was “inactive” throughout.

Take `O=S1(=O)OC(c2ccc(O)cc2)(c2ccc(O)cc2)c2ccccc21`: the Potency entry in assay [1] and in assay [2] was “inactive” throughout.

For `CCN(CC)CCNc1ccc(CO)c2sc3ccccc3c(=O)c12`, the Potency result in assay [1] and in assay [2] was “inactive” each time.

As for `[Cl][Sc]([Cl])[Cl]`, the Potency entry in assay [1] and in assay [2] was “inactive” in each case.

The values above are taken from PubChem BioAssay (Tox21).
